In all, about 290,000 compounds went through this assay and about 3,000 (1%) were called active. This is one part of a sample in which actives are shown more often than they occur. Cut-off read from the data, not from the text of the source: active = inhibition mostly above about 36% (no sharp cut-off); inactive = mostly below about 34%.

What is called inhibition is the relative decrease from the control value, in per cent.

This test can be described thus: inhibition of NOD1-driven NF-kB reporter – cell-based, luminescence, uHTS, primary screen (AID 1578).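 Note: HEK-293T reporter cells stimulated with the NOD1 agonist gamma-tri-DAP.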 Conditions: NOD1-driven NF-kB luciferase reporter cells, at 4 µM, hits give high values. For orientation: In a reporter assay the amount or activity of a reporter protein is the signal.
With `COc1ccc(NC(=O)CSc2nc3nc(-c4cccs4)cc(C(F)(F)F)c3c(=O)[nH]2)c(OC)c1`, the inhibition is 31.6% (inactive).
Then `CCCOc1c(Br)cc(/C=N/O)cc1OC`, with 6% (inactive); and `Clc1ccc2c(NCc3ccco3)ncnc2c1`, with 16.7% (inactive); and `Cc1nn(C)cc1CNC(=O)c1ccc(Br)o1`, with -3.1% (inactive).
Then `O=C(CN1CCOCC1)OCCCc1ccccc1`, with -23.1% (inactive); and `Cc1ccc(NC(=O)C(=Cc2ccc(C(=O)O)cc2)C(=O)Nc2ccc(C)cc2C)c(C)c1`, with 9.9% (inactive).
With `CC(=O)Oc1ccc(/C=C(\NC(=O)c2ccco2)C(=O)Nc2ccc(C(C)=O)cc2)cc1`, the inhibition is -31.3% (inactive).
Then `Oc1c(Cl)cc(Cl)cc1/C=N/NC(=S)NC1CC2C=CC1C2` (stereo not drawn), with 26.6% (inactive).
Then `Cc1ccc2[nH]c3c(=O)n(Cc4ccco4)cnc3c2c1`, with 1.2% (inactive); and `C[n+]1cn(/N=C/c2ccccc2)c2ccccc21`, with 75.1% (active).
Then `COc1ccc(/C=C2\SC(=S)NC2=O)cc1OS(=O)(=O)c1ccc(NC(C)=O)cc1`, with 2.1% (inactive); and `COc1ccc(N(CC(=O)NCc2ccco2)C(=O)CNS(=O)(=O)c2ccc(Cl)cc2)cc1`, with 4.6% (inactive).
On to `COc1cc(OC)cc(-n2nnnc2SCC(=O)Nc2nc3c(s2)CCCC3)c1`, for which the inhibition is -3.7% (inactive).
Then `Cc1ccc2sc(N(CCN(C)C)C(=O)c3ccc(S(=O)(=O)N4CC(C)OC(C)C4)cc3)nc2c1C` (stereo not drawn), with -6.4% (inactive).
Then `O=c1oc2ccccc2cc1-c1cn2ccccc2n1`, with 64.7% (active); and `COc1ccc(OC)c(S(=O)(=O)N/N=C\c2c[nH]c3ccccc23)c1`, with 30.3% (inactive); and `CCc1nnc(NC(=O)c2ccc(S(=O)(=O)N3CCc4ccccc4C3)cc2)s1`, with -1.9% (inactive).
With `O=C(CCN1C(=O)C2CC=CCC2C1=O)NC1CCCCC1` (stereo not drawn), the inhibition was 44.9% (active).
Turning to `CCOC(=O)C1CCN(S(=O)(=O)c2ccc3c(c2)CCN3C(C)=O)CC1`, the inhibition is 6.1% (inactive).
Then `Cc1ccc(NC(=O)Nc2cccc(C)n2)cc1`, with -12.5% (inactive).
Then `COC(=O)Cc1ccc(NC(=O)c2ccc(C(C)(C)C)cc2)cc1`, with 88.2% (active); and `CCC(=O)Nc1sc2c(c1C(=O)N(C)C)CCCCC2`, with -18.5% (inactive).
Then `CC(C)(C)n1nnnc1C(c1ccc(C(F)(F)F)cc1)N(Cc1ccc(F)cc1)Cc1ccco1` (stereo not drawn), with -13.2% (inactive).
Take `CC(Sc1nc(-c2ccccc2)cc(C(F)(F)F)n1)C(=O)N1CCCC1` (stereo not drawn): the inhibition was -30.7% (inactive).
Then `Cc1nc2ccccc2c(=O)n1N`, with -11.6% (inactive).
Then `O=[N+]([O-])c1ccc(N=Nc2ncc[nH]2)cc1`, with 74.2% (active).
Then `CCOC(=O)C1(Cc2cccc(OC)c2)CCCN(C(=O)CCc2cccnc2)C1` (stereo not drawn), with -50.3% (inactive); and `COc1cc(C(=O)Nc2scc(-c3ccc(C)cc3)c2C(=O)O)cc(OC)c1OC`, with 12.7% (inactive); and `COc1ccc(-c2oc(NC(=O)CCl)c(C#N)c2-c2ccc(OC)cc2)cc1`, with 71.1% (active).
`O=C1CSc2ccc(S(=O)(=O)CCC(=O)NC3CCCCC3)cc2N1`: the inhibition was -26.4% (inactive).
Then `CN(C(=O)CSc1ccccc1C(=O)O)C1CCCCC1`, with -26.5% (inactive); and `O=[N+]([O-])c1ccccc1/C=N/Nc1nnc(-c2ccccc2)c(-c2ccccc2)n1`, with -36.7% (inactive).
Then `Clc1cccc2c3c([nH]c12)CCNC3`, with 0.5% (inactive); and `O=C(O)CCc1[nH]c2ccccc2c1Sc1ccccc1`, with 2.8% (inactive).
For the compound `Cc1cc(C)c2c(N)c(C(=O)c3ccc(Cl)cc3Cl)sc2n1`, the inhibition was 81.7% (active).
Regarding `COc1cccc(CC(=O)N2CCC(CCC(=O)Nc3cccc(OC)c3)CC2)c1`, the inhibition is -3.8% (inactive).
`O=[N+]([O-])c1cccc(/C=C/c2nc[nH]c2[N+](=O)[O-])c1`: the inhibition is -10.5% (inactive).
Turning to `O=C(CN1CCc2ccccc2C1)NCC(=O)Nc1ccc(F)cc1`, the inhibition is -25.2% (inactive).
For `Nc1ccc(S(=O)(=O)Nc2nccc(/C=C/c3ccc([N+](=O)[O-])cc3)n2)cc1`, the inhibition is 14% (inactive).
On to `CCn1c(=O)c(C(=O)Nc2ccsc2C(=O)OC)c(O)c2ccccc21`, for which the inhibition was -28.8% (inactive).
Then `Cc1[nH]c2ccccc2c1C(=O)C(=O)NCc1cccs1`, with -20.5% (inactive); and `Cc1cc(C(=O)NCC2COc3ccccc3O2)c2ccccc2n1` (stereo not drawn), with -14.4% (inactive); and `Cc1ccc(S(=O)(=O)C(C#N)c2nc3ccccc3nc2N2CCCCC2)cc1` (stereo not drawn), with -4.7% (inactive).
Then `O=S1(=O)CCOCCCN1Cc1cccc(C(F)(F)F)c1`, with 56.8% (active).
In the case of `C=CCNc1nnnc2c1sc1nc(N3CCOCC3)c3c(c12)CCCC3`, the inhibition was -1.1% (inactive).
Then `CCCNC(=O)C/C(C)=N/NC(=O)COc1ccc(C)cc1Br`, with 83.4% (active); and `CCN(CC)S(=O)(=O)c1ccc(N/N=C(\C)c2ccncc2)c([N+](=O)[O-])c1`, with 31% (inactive).
Then `Cc1c(NC(=O)c2ccccc2)c(=O)n(-c2ccccc2)n1C`, with -17.8% (inactive); and `O=C(C1COc2ccccc2O1)N1CCc2ccccc2C1` (stereo not drawn), with 45.7% (active).
Then `COCc1c(C(=O)OCC(=O)c2c(N)n(CC(C)C)c(=O)n(C)c2=O)oc2ccccc12`, with 32% (inactive).
In the case of `O=C(CNS(=O)(=O)c1cccc2nsnc12)NC1CCCCC1`, the inhibition was -5.2% (inactive).
As for `CNC(=O)c1ccccc1S(=O)c1ccccc1COC(C)=O` (stereo not drawn), the inhibition was -5.2% (inactive).
Turning to `Cc1oc(-c2cccc(F)c2)nc1CN1CCCCC1CCn1cccn1` (stereo not drawn), the inhibition is -32% (inactive).
Then `Cc1cc(NC(=O)/C=C/C(=O)N(c2ccccc2C)C(C(=O)NC2CCCC2)c2ccc(F)cc2)no1` (stereo not drawn), with 30.5% (inactive).
`COc1cccc2c1Oc1ncccc1N(C(=O)CCC(=O)NCc1ccccc1)C2`: the inhibition is -19.2% (inactive).
As to `O=C(CCCSc1ccc(Cl)cc1)Nc1ccccc1O`, the inhibition was 59.4% (active).
Then `CCN1CCN(CCOCCOc2ccccc2-c2ccccc2)CC1`, with -24.4% (inactive).
On to `CC(C)CC(COCc1cccc(Cl)c1)N1CCN(C(=O)c2ccc(C(F)(F)F)cc2)CCC1=O` (stereo not drawn), for which the inhibition is -7.1% (inactive).
Take `CN(CCOCCOc1ccc(Cl)cc1Br)Cc1ccccc1`: the inhibition is -30.1% (inactive).
For the compound `CS(=O)(=O)N1CCN(C(=O)COc2ccc3ccccc3c2)CC1`, the inhibition is 6.1% (inactive).
For the compound `CCn1nc(C(=O)OCC(=O)c2cc(C)n(Cc3cccs3)c2C)c2ccccc2c1=O`, the inhibition was -15% (inactive).
Then `CCOC(=O)N1CCN(C(=O)CSc2ccc3nnc(-c4cccnc4)n3n2)CC1`, with -22.3% (inactive).
In the case of `CN(Cc1nc2ccccc2[nH]1)Cc1nc(CC2CC2)no1`, the inhibition is -48.9% (inactive).
Regarding `Oc1ccc(Nc2ncnc3ccccc23)cc1`, the inhibition was 4.4% (inactive).
Then `Cc1ccc2cccc(N)c2n1`, with -43.8% (inactive); and `Cc1nc(NC(=O)/C=C/c2ccccc2)n[nH]1`, with 51.1% (inactive); and `COCCn1c(C)cc(C2=NNC(=NC3CC3)SC2)c1C`, with 107% (active).
Then `COC(=O)N/N=C/c1ccc([N+](=O)[O-])s1`, with -14.7% (inactive).
Then `O=C1CSC(c2ccccc2F)N1CCN1CCCCC1` (stereo not drawn), with -19% (inactive).
In the case of `COc1cccc(C(C)NC(=S)NCc2ccc(F)cc2)c1` (stereo not drawn), the inhibition is 20.3% (inactive).
With `O=C(CCc1ccccc1)NC(NC(=S)Nc1ccc(Cl)cc1)C(Cl)(Cl)Cl` (stereo not drawn), the inhibition was 19.9% (inactive).
With `O=C(NCCCCc1ccccc1)Nc1cccc(F)c1`, the inhibition was -18.4% (inactive).
Then `Nc1nc(-c2ccccc2)c(N=Nc2cccc3ccccc23)s1`, with -6.2% (inactive); and `CCOC(=O)c1c(C)[nH]c(C(=O)OC/C(O)=C(\C#N)c2nc3ccccc3[nH]2)c1C`, with -26.6% (inactive).
In the case of `CC1Cc2ccccc2N1C(=O)CSc1nnc2c(n1)[nH]c1ccccc12` (stereo not drawn), the inhibition is -0.9% (inactive).
For the compound `Cc1nnsc1NC(=O)OCc1ccc(C(C)(C)C)cc1`, the inhibition is 58.9% (inactive).
Then `CC12C(=O)N(c3ccc(C(=O)N4CCOCC4)cc3)C(=O)C1C1c3ccccc3C2c2ccccc21` (stereo not drawn), with -20.5% (inactive); and `O=C(O)C1CCCN(S(=O)(=O)c2ccc(Cl)s2)C1` (stereo not drawn), with -19.7% (inactive); and `Cc1oc(-c2ccccc2Cl)nc1CSc1nc2c(c(=O)[nH]1)CCC2`, with 34% (inactive).
Then `CN(C)S(=O)(=O)c1cccc(NC(=O)c2cnccn2)c1`, with -27.8% (inactive); and `COc1ccc(C(=O)N(Cc2ccco2)Cc2cccs2)c(O)c1`, with 29.1% (inactive).
Take `Cc1ccc(C2(CC(=O)O)CCOC(C)(C)C2)cc1` (stereo not drawn): the inhibition was 5.4% (inactive).
Regarding `Cc1ccc(C(=O)c2no[n+]([O-])c2C(=O)c2ccc(C)cc2)cc1`, the inhibition is 18% (inactive).
Then `O=C1CCN(CCCc2ccccc2)CCN1[C@H](CO)Cc1ccccc1`, with -31.4% (inactive); and `Cc1[nH]n(-c2ccccc2)c(=O)c1/C=N/NC(=O)c1ccccc1F`, with -9.2% (inactive).
On to `COc1ccc(-c2csc(NC(=O)CCS(=O)(=O)c3ccccc3)n2)c(OC)c1`, for which the inhibition is -13.4% (inactive).
Then `O=C1c2ccccc2C(=O)C12OC2c1ccc(Cl)cc1Cl` (stereo not drawn), with 36.6% (inactive); and `COc1ccc(-n2c(-c3ccc(Cl)cc3)c[n+]3c2CCc2ccccc2-3)cc1`, with 20.5% (inactive); and `O=C(O)c1ccc(Nc2nc3c(s2)CCCC3)cc1`, with 69.2% (active).
As to `Cc1ccc(C(=O)c2ccc(O)cc2)cc1C`, the inhibition is -29.5% (inactive).
Then `CC(C)(C)c1ccc(Oc2ccc(N)cc2)cc1`, with 82% (active); and `CC(C)Cc1nnc(NC(=O)CCC(=O)NC2CCCc3ccccc32)s1` (stereo not drawn), with -25.2% (inactive); and `Cn1c(N/N=C/c2cccs2)nc2c1c(=O)n(Cc1ccccc1)c(=O)n2C`, with -22.5% (inactive).
Then `CCCN(CC(=O)Nc1ccc(C(C)=O)cc1)CC(=O)Nc1ccccc1C`, with -32.2% (inactive); and `CC(C1CC1)N(Cc1ccccc1)C(=O)NC(=O)c1ccc(F)cc1` (stereo not drawn), with -23.2% (inactive); and `CCC/C(O)=C1\C(=O)CCCC1=NCCc1c(C)[nH]c2ccc(OC)cc12`, with 65.4% (active).
Then `CC(=O)Nc1ccc(C(=O)c2ccccc2)cc1`, with -1% (inactive).
For `O=C(Nc1nc2ccc(F)cc2s1)c1cccs1`, the inhibition was -59.7% (inactive).
Then `CCSc1nnc(NC(=O)c2cccc(S(=O)(=O)N(C)c3ccccc3)c2)s1`, with -5.2% (inactive); and `Cc1cccc(NC(=S)NNc2ncc(C(F)(F)F)cc2Cl)c1`, with 34.9% (inactive); and `COc1ccc(OC)c(NC(=O)c2cc(-c3cc(Cl)ccc3O)n[nH]2)c1`, with 61.4% (active).
On to `COc1ccc(COc2cc(-c3cccc(OC)c3)nc3ccc(NC(=O)c4ccccc4)cc23)cc1`, for which the inhibition was 48.6% (inactive).
Consider `CN(C)N(C)C(=O)C(O)(c1ccccc1)c1ccccc1`, for which the inhibition is -18.6% (inactive).

These data come from PubChem BioAssay AID1578 (Sanford-Burnham Center for Chemical Genomics, 2009).
